Hit rate of the full screen: of about 360,000 compounds, about 11,000 (3.1%) were called active. A call without a number means that no potency is given here. Roughly 4% stayed inconclusive and do not appear here. The full list was thinned out, with actives kept by preference. Values without a mark were called inactive. Calls follow the shape of the dose curve; as a rule, active = well fitted inhibition curve with a large enough effect; inconclusive = small, poorly fitted or top-dose-only effect; inactive = no such curve, though single readings can be large or run the other way.
molecular target: Schistosoma mansoni thioredoxin glutathione reductase (TGR) (UniProt Q962Y6); assay: qHTS Assay for the Inhibitors of Schistosoma Mansoni Peroxiredoxins; settings: purified TGR, DTNB reduction, TNB absorbance 405 nm; series mostly up to 114 µM; also: nearly all actives have a fitted effect of over 60% in size
In short: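 Kinetic colorimetric format: TGR-catalysed, NADPH-driven DTNB reduction monitored via TNB absorbance. Enzyme dispensed at 20 nM; compound exposure 15 min at room temperature before reaction start.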
Potency is read from the fitted curve at half-maximal effect.

Row | SMILES | Potency | activity change, negative = inhibition
1 | Cc1ccccc1CSc1nc(-c2ccccc2)nc2c1Cc1c(CO)cnc(C)c1O2 | 39.8 µM (active) | 
2 | Cc1ccc(Nc2c(-c3ccc(C)s3)nc3ccccn23)cc1 | inactive | 
3 | CN(C)S(=O)(=O)c1cc(NC(=O)CN2C(=O)NC3(CCCc4ccccc43)C2=O)ccc1Cl (stereo not drawn) | inactive | 
4 | O=C(Nc1cc(Cl)cc(Cl)c1)c1ccc2c(c1)N(Cc1cccc(Cl)c1)C(=O)c1ccccc1S2=O (stereo not drawn) | inactive | 
5 | O=C(CSc1ccsc1[N+](=O)[O-])N1CCCCC1 | 31.6 µM (active) | 
6 | Cc1cc(NC(=O)CSc2nnnn2-c2ccc(F)cc2)no1 | inactive | 
7 | Cc1ccc(CN2CCC(n3nccc3NC(=O)CCCc3ccccc3)CC2)o1 | inactive | 
8 | Cc1ccc(C(=O)NC(=S)NCc2cccnc2)cc1 | inactive | 
9 | O=C(OCCN1C(=O)c2ccccc2C1=O)Oc1ccccc1 | inactive | 
10 | CCN1CCC(N(Cc2ccc(F)cc2)C(=O)Nc2cc(C)ccc2C)CC1 | inactive | 
11 | COc1ccc(N2C(=O)CC(Sc3n[nH]c(-c4ccc(C)cc4)n3)C2=O)cc1 (stereo not drawn) | 0.708 µM (active) | 
12 | O=C1C(=O)N(CC2COc3ccccc3O2)c2ccccc21 (stereo not drawn) | inactive | 
13 | Cc1ccc(CCNC(=O)c2ccc3c(c2)nc2n3CCC(C)C2)cc1 (stereo not drawn) | inactive | 
14 | COc1cccc(NC(=O)CN2CCN(CC(=O)Nc3ccccc3Cl)CC2)c1 | inactive | 
15 | CCOC(=O)c1cc(-c2ccc(OC)c(S(=O)(=O)Nc3ccc(OC)cc3OC)c2)on1 | inactive | 
16 | CCOC(=O)c1c(S(=O)(=O)N2CCCC(C(=O)NCc3cccc(C)c3)C2)c(C)n(C)c1C (stereo not drawn) | inactive | 
17 | Cc1ccc2c(=O)c(C(=O)c3ccc(Cl)cc3)cn(CC(=O)NC3CCCCC3)c2n1 | inactive | 
18 | COc1cc2[nH]c(=O)n(Cc3ccc(C(=O)NCc4ccc(C)cc4)cc3)c(=O)c2cc1OC | inactive | 
19 | O=C(O)CN1c2cccc3cccc(c23)S1(=O)=O | 35.5 µM (active) | 
20 | COc1ccccc1NC(=O)c1cc(S(=O)(=O)NCCc2ccccc2)ccc1F | inactive | 
21 | Cc1ccc(-c2nn(CCC(=O)Nc3ccc(OC(F)(F)F)cc3)c(=O)c3ccccc23)cc1 | inactive | 
22 | O=S(=O)(NCCc1nnc2ccc(SCc3ccc(Cl)cc3Cl)nn12)c1ccccc1 | inactive | 
23 | O=C(c1ccc(Br)cc1)N(Cc1cccs1)c1ccc(F)cc1 | inactive | 
24 | CSc1nc(-c2ccc(F)cc2)nc2c1Cc1c(CO)cnc(C)c1O2 | inactive | 
25 | CCn1c(NC(=O)c2ccccc2)c(-c2cccs2)c(=O)c2ccccc21 | inactive | 

Row | SMILES | Potency | activity change, negative = inhibition
26 | CCN(CC)c1ccc(C(=O)NNC(=O)CCc2nc3ccccc3c(=O)[nH]2)cc1 | inactive | 
27 | O=C(COc1ccc(Cl)cc1)Nc1ccc(-c2nc3cc(Cl)ccc3o2)c(O)c1 | inactive | 
28 | CCOc1cccc(/C=N/N2C(=O)CSC2=S)c1O | 3.55 µM (active) | 
29 | COc1ccc(CCNC(=O)C(=O)NCC2CCCN2S(=O)(=O)c2cccs2)cc1OC (stereo not drawn) | inactive | 
30 | CC1CCCN(S(=O)(=O)c2ccc(C(=O)Nc3nnc(-c4ccncc4)o3)cc2)C1 (stereo not drawn) | inactive | 
31 | Cc1cc(C)c2[nH]c(=O)c(C(c3nnnn3Cc3ccc4c(c3)OCO4)N3CCCC3)cc2c1 (stereo not drawn) | 15.8 µM (active) | 
32 | O=C(Nc1cc(C(F)(F)F)ccc1Cl)c1ccc2c(c1)CCN2S(=O)(=O)c1ccccc1 | inactive | 
33 | CCOc1ccccc1-c1cc(C(=O)N2CCOCC2)c2ccccc2n1 | inactive | 
34 | C=CCNC(=O)CSc1nc2scc(-c3ccco3)c2c(=O)n1CC=C | 39.8 µM (active) | 
35 | COc1ccc(NC(=O)Cn2c(-c3ccc(OC)cc3)cn(-c3ccc(C)cc3)c2=O)cc1 | inactive | 
36 | O=C(Cn1ncc2c3ccccc3n(Cc3ccccc3)c2c1=O)NC1CCCCCC1 | inactive | 
37 | CCOC(=O)c1c(SCC(=O)Nc2cccc(C)c2C)nc(=O)[nH]c1C | inactive | 
38 | O=C(CSc1nc2ccc(Nc3nc(N4CCOCC4)nc(N4CCOCC4)n3)cc2s1)NCc1ccco1 | inactive | 
39 | COc1ccc(OCCCC(=O)Nc2nnc(C3CCCO3)s2)cc1 (stereo not drawn) | inactive | 
40 | Cc1ccc2nc(COc3cccc(NC(=O)c4ccccc4Cl)c3)cc(=O)n2c1 | inactive | 
41 | CCOC(=O)C(=Cc1ccccc1OC)C(=O)OCC | 28.2 µM (active) | 
42 | O=c1[nH]c(CSc2ncc(-c3ccc(F)cc3)n2Cc2ccco2)nc2ccccc12 | inactive | 
43 | CC(=O)N1CCCc2cc(S(=O)(=O)N3CCC(C(=O)NCc4ccc(C)cc4)CC3)ccc21 | inactive | 
44 | CCOc1ccc(NCCC(=O)c2ccc3c(c2)OCO3)cc1 | 1.41 µM (active) | 
45 | CN(Cc1ccccc1)c1ncnc2onc(-c3ccc(F)cc3)c12 | inactive | 
46 | Cc1cc([N+](=O)[O-])c(-c2ccc(/C=N/n3cnnc3)o2)cc1Cl | 50.1 µM (active) | 
47 | CS(=O)(=O)C1=NN2C(=N)/C(=C\c3ccc(OCCOc4ccccc4)cc3)C(=O)N=C2S1 | inactive | 
48 | CCOc1ccc(NC(=O)Cn2c(C)ccc(C#N)c2=O)cc1 | inactive | 
49 | CCc1ccc(NC(=O)CSc2nc3c([nH]c4ccccc43)c(=O)n2-c2cccc(OC)c2)cc1 | inactive | 
50 | COc1ccc(N(C)C(=O)CCS(=O)(=O)c2cccc3nsnc23)cc1 | inactive | 

Row | SMILES | Potency | activity change, negative = inhibition
51 | CC(C)(C)NC(=O)NCc1ccco1 | inactive | 
52 | O=C1N[C@@H](Cc2ccccc2)C(=O)N2[C@H]1C[C@]1(Br)c3ccccc3N(S(=O)(=O)c3ccccc3)[C@H]21 | 22.4 µM (active) | 
53 | CCC1CCCCN1C(=S)Nc1ccc(C(C)=O)cc1 (stereo not drawn) | inactive | 
54 | CCOc1ccc(CNC(=O)c2ccc(CS(=O)c3ccccc3)o2)cc1 (stereo not drawn) | inactive | 
55 | Cc1ccc(Cn2cc(CCC(=O)NCc3ccc(OC(C)C)cc3)c3ccccc32)cc1 | inactive | 
56 | Cc1ccc(-n2ncc3c(NCCCn4ccnc4)ncnc32)cc1Cl | inactive | 
57 | CCN(CC)c1ccc(NC(=O)CN2CCN(CC(=O)Nc3ccc(Cl)cc3)CC2)cc1 | inactive | 
58 | O=S(=O)(Nc1ncccn1)c1ccc(NS(=O)(=O)c2cccc(Cl)c2Cl)cc1 | inactive | 
59 | Cc1ccc(S(=O)(=O)N2CCN(CC(=O)N/N=C/c3ccc(Br)s3)CC2)cc1 | inactive | 
60 | O=C(NNC(=O)C1CCC1)c1ccccc1 | inactive | 
61 | O=C(CCCC(=O)N1CCN(c2cccc(Cl)c2)CC1)c1ccccc1 | inactive | 
62 | O=C(Nc1ccc(S(=O)(=O)Nc2ccccn2)cc1)c1ccccc1 | inactive | 
63 | COc1ccc(CNC(=O)CC2Oc3ccc(C)cc3NC2=O)cc1 (stereo not drawn) | inactive | 
64 | Fc1cccc(-n2ncc3c2ncn2nc(-c4ccccc4Cl)nc32)c1 | inactive | 
65 | COc1ccc(C2c3c(oc4ccccc4c3=O)C(=O)N2Cc2ccc3c(c2)OCO3)cc1 (stereo not drawn) | inactive | 
66 | COc1ccc(NC(=S)Nc2ccccc2Cl)cn1 | 20 µM (active) | 
67 | Cc1noc(C)c1C(=O)NCC1COc2ccccc2O1 (stereo not drawn) | inactive | 
68 | O=C(Cn1ncn2nc(-c3cccs3)cc2c1=O)NCc1cccc(Br)c1 | inactive | 
69 | Brc1ccc(CSc2ccc(-c3ccco3)nn2)cc1 | 17.8 µM (active) | 
70 | COc1cccc(Nc2nc3ccccc3c3nncn23)c1 | inactive | 
71 | Cc1ccc2nc(CN3CCN(S(=O)(=O)c4ccc(C)c(C)c4)CC3)oc2c1 | inactive | 
72 | Cc1ccccc1-n1nc(C)c2c1N=C1C(Cl)=CC(Cl)=CN1C2c1ccc(C(=O)O)cc1 (stereo not drawn) | 35.5 µM (active) | 
73 | O=C(NC(=S)NC1CCSC1=O)c1ccccc1F (stereo not drawn) | inactive | 
74 | CCOC(=O)C(C(=O)OCC)C(C#N)c1ccccc1 (stereo not drawn) | inactive | 
75 | O=C(c1cc(-c2ccc(Cl)s2)nc2ccccc12)N1CCOCC1 | inactive | 

Row | SMILES | Potency | activity change, negative = inhibition
76 | COc1ccc(OC)c(NC(=O)C2CCN(S(=O)(=O)c3ccc(C)cc3)CC2)c1 | inactive | 
77 | Cc1c(C(=O)N2CCCC2)oc2c1-c1nn(CC(=O)NCc3ccc(OC(C)C)cc3)cc1CC2 | inactive | 
78 | CC(=O)c1cc(-c2ccccc2)n(CC(=O)NC2CCCCC2)c1C | inactive | 
79 | Cc1ccc(-c2nc(CSCC(=O)NC3CCN(Cc4ccccc4)CC3)c(C)o2)cc1 | inactive | 
80 | CCN(CC(=O)Nc1cccc(S(N)(=O)=O)c1)Cc1nc2ccccc2c(=O)[nH]1 | inactive | 
81 | CCCCS(=O)(=O)c1oc(-c2cccs2)nc1S(=O)(=O)c1ccccc1 | 0.501 µM (active) | 
82 | Cc1ccc(C)c(NC(CC(=O)c2ccccc2)C(=O)OCC(=O)c2cccs2)c1 (stereo not drawn) | 12.6 µM (active) | 
83 | Cc1ccc(C(=O)COC(=O)C(Cc2c[nH]c3ccccc23)NC(=O)c2ccc(Br)cc2)cc1 (stereo not drawn) | inactive | 
84 | COC(C(=O)NCc1ccccc1C)c1ccccc1 (stereo not drawn) | inactive | 
85 | O=C(CSc1nc(=O)[nH]c2c1CCCC2)Nc1cc(C(F)(F)F)ccc1Cl | inactive | 
86 | N=C1C(c2nc3ccccc3s2)=C(O)CN1NC(=O)c1ccc([N+](=O)[O-])cc1 | 12.6 µM (active) | 
87 | CCCn1nc(C(=O)N2CCCc3ccccc32)c2ccccc2c1=O | inactive | 
88 | CC(=O)Nc1ccc(NC(=O)CN2CCCC(C)C2)c(Cl)c1 (stereo not drawn) |  | 9.99% [at 11.4 µM]
89 | Cn1c(=O)c2c(nc(SCC(=O)Nc3ccc(F)cc3)n2Cc2ccc(Cl)cc2)n(C)c1=O | inactive | 
90 | CCOc1ccc(S(=O)(=O)c2cn(Cc3ccccc3)c3ccc(OCC)cc3c2=O)cc1 | inactive | 
91 | COc1ccccc1NC(=O)c1cc(Cl)nnc1Cl | inactive | 
92 | CN(C)c1ccc(C(CNS(=O)(=O)c2cc(F)ccc2F)N2CCOCC2)cc1 (stereo not drawn) | 44.7 µM (active) | 
93 | CCCc1cc(=O)n2[nH]c(NCc3ccc(CC)cc3)nc2n1 | inactive | 
94 | CCN(CC(=O)NCc1ccco1)S(=O)(=O)c1ccc(F)cc1 | inactive | 
95 | Cc1ccc(N=C2NC(=O)/C(=C/C=C/c3ccco3)S2)cc1C | 44.7 µM (active) | 
96 | O=C(CCC(=O)N1CC2CCCN2c2ccccc21)NCc1ccccc1Cl (stereo not drawn) | inactive | 
97 | O=C(c1ccccc1F)N1CCC(c2nc3c(nnn3Cc3cccc(F)c3)c(=O)[nH]2)CC1 | inactive | 
98 | COc1ccc(NC(=O)Cn2c(=O)n(Cc3ccc(C(=O)NCc4ccccc4Cl)cc3)c(=O)c3ccccc32)cc1 | inactive | 

Reference: PubChem BioAssay AID485364 (National Center for Advancing Translational Sciences (NCATS), 2010)
